Consider 14 molecules from PubChem BioAssay (EPA / NIEHS).

Inconclusive results are not listed. The source made the active and inactive calls. How the source made its calls, unless noted: active means hit-call score of the fitted dose curve at least 0.9, where 1 is the maximum; inactive means score below 0.9.

The target of assay [1] is human RAR-related Orphan Receptor gamma (RORg), RORC (gene 6097) (UniProt P51449). Kind of assay: ATG_RORg_TRANS: Attagene TRANS-FACTORIAL HepG2 Assay for human RAR-related Orphan Receptor gamma (RORg) (AID 2283011; active means hit-call score of the fitted dose curve at least 0.9, where 1 is the maximum). The method, boiled down:
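Readout: reporter transcript induction (RT-PCR, fluorescent primer extension, capillary electrophoresis) after 24 h compound exposure of transiently transfected HepG2 cells carrying a RORg-Gal4 chimera and GAL4-UAS reporters; DMSO served as baseline, with increasing signal fitted.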

The target of assay [2] is human Retinoid X Receptor beta (RXRb), RXRB (gene 6257) (UniProt P28702). Kind of assay: ATG_RXRb_TRANS: Attagene TRANS-FACTORIAL HepG2 Assay for human Retinoid X Receptor beta (RXRb) (AID 2283013; active means hit-call score of the fitted dose curve at least 0.9, where 1 is the maximum). The procedure, abridged:
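HepG2 cells were transiently transfected with multiplexed GAL4-UAS reporters and a chimeric RXRb-Gal4 construct, then exposed for 24 h. Reporter mRNA was quantified by RT-PCR, FAM labeling, HpaI digestion and capillary electrophoresis; gain of signal was scored against DMSO.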

Assay [3] addresses human Thyroid Receptor alpha (THRa1), THRA (gene 7067) (UniProt P10827). The assay can be described thus: ATG_THRa1_TRANS: Attagene TRANS-FACTORIAL HepG2 Assay for human Thyroid Receptor alpha (THRa1) (AID 2283014; active means hit-call score of the fitted dose curve at least 0.9, where 1 is the maximum). The procedure, abridged: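 HepG2 cells transiently transfected with multiplexed GAL4-UAS reporter units for exogenous chimeric THRa1-Gal4; reporter mRNA measured 24 h after dosing by RT-PCR, 6-FAM labelling, HpaI digestion and capillary electrophoresis. Gain-of-signal fitted versus DMSO baseline.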

Assay [4] has as its target human Vitamin D Receptor (VDR), VDR (gene 7421) (UniProt P11473). The assay can be described thus: ATG_VDR_TRANS: Attagene TRANS-FACTORIAL HepG2 Assay for human Vitamin D Receptor (VDR) (AID 2283022; active means hit-call score of the fitted dose curve at least 0.9, where 1 is the maximum). The procedure, abridged: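 HepG2 cells were transiently transfected with multiple GAL4-UAS reporter units, so signal reflects exogenous chimeric receptor-Gal4 activity. After 24 h compound exposure, reporter mRNA was measured by RT-PCR, fluorescent labelling and capillary electrophoresis, fitted for gain of signal versus DMSO.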

Assay [5] addresses Retinoic acid receptor RXR-alpha (Homo sapiens) (UniProt P19793). Kind of assay: ATG_RXRa_TRANS: Attagene TRANS-FACTORIAL HepG2 Assay for human Retinoid X Receptor alpha (RXRa) (AID 2283012; active means hit-call score of the fitted dose curve at least 0.9, where 1 is the maximum). The method, boiled down: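 HepG2 cells transiently transfected with GAL4-UAS reporter units and chimeric RXRa-Gal4 protein, treated 24 h. Reporter mRNA measured by RT-PCR, fluorescent labelling, HpaI digestion and capillary electrophoresis. Induction fitted against DMSO.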

Read-out in assay [6]: E-selectin (Homo sapiens) (UniProt P16581)
Kind of assay: BSK_3C_Eselectin: BioMAP Diversity Plus: 3C Assay for Eselectin Biomarker Activity (AID 2283015). Particulars: primary human endothelial cells (HUVEC); actives raise or lower the signal. The method, boiled down:
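Primary human umbilical vein endothelial cells (3C system) were dosed with chemical and cell-surface E-selectin measured by ELISA 24 h later. Bidirectional curve fitting used DMSO as negative control and baseline.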

Read-out in assay [7]: Interleukin-1 alpha (IL1a), IL1A (gene 3552)
The assay can be described thus: BSK_BE3C_IL1a: BioMAP Diversity Plus: BE3C Assay for Interleukin-1 alpha (IL1a) Biomarker Activity (AID 2283016). Particulars: primary human bronchial epithelial cells; actives raise or lower the signal. The procedure, abridged:
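Human primary bronchial epithelial cells, 24 h chemical exposure; IL-1a quantified by ELISA, fitted bidirectionally against DMSO. Cytotoxicity assessed in parallel by SRB total-protein staining at the time of measurement.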

Read-out in assay [8]: Monocyte Chemoattractant Protein-1 (MCP1), CCL2 (gene 6347)
The assay can be described thus: BSK_3C_MCP1: BioMAP Diversity Plus: 3C Assay for Monocyte Chemoattractant Protein-1 (MCP1) Biomarker Activity (AID 2283017). Particulars: primary human endothelial cells (HUVEC); actives raise or lower the signal. The procedure, abridged: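 Primary human umbilical vein endothelial cells (3C system) were exposed to test chemical for 24 h, after which MCP-1 was quantified by ELISA. Activity was fitted bidirectionally against DMSO as negative control and baseline.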

Read-out in assay [9]: Monocyte Chemoattractant Protein-1 (MCP1), CCL2 (gene 6347)
The assay can be described thus: BSK_4H_MCP1: BioMAP Diversity Plus: 4H Assay for Monocyte Chemoattractant Protein-1 (MCP1) Biomarker Activity (AID 2283018). Particulars: primary human endothelial cells (HUVEC); actives raise or lower the signal. The procedure, abridged:
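Human umbilical vein endothelial cells (4H system) exposed to chemicals for 24 h in 96-well format. MCP-1 measured by ELISA; bidirectional fitting against DMSO, with SRB total-protein staining in parallel cultures for cytotoxicity.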

Read-out in assay [10]: Interleukin-8 (IL8), CXCL8 (gene 3576)
The assay can be described thus: BSK_3C_IL8: BioMAP Diversity Plus: 3C Assay for Interleukin-8 (IL8) Biomarker Activity (AID 2283020). Particulars: primary human endothelial cells (HUVEC); actives raise or lower the signal. The method, boiled down:
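Primary human umbilical vein endothelial cells were dosed for 24 h. IL-8 was quantified by ELISA and fitted bidirectionally against DMSO. Cytotoxicity was assessed in parallel cultures by SRB staining at 560 nm.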

Read-out in assay [11]: Monokine induced gamma interferon (MIG), CXCL9 (gene 4283)
Kind of assay: BSK_3C_MIG: BioMAP Diversity Plus: 3C Assay for Monokine induced gamma interferon (MIG) Biomarker Activity (AID 2283021). Particulars: primary human endothelial cells (HUVEC); actives raise or lower the signal. The method, boiled down: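 HUVEC primary endothelial cultures dosed with chemical; MIG quantified by ELISA at 24 h. Data fitted bidirectionally against DMSO control, with parallel SRB total-protein staining for cytotoxicity.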

Assay [12] in a line: BSK_3C_SRB: Viability Assessment in the BioMAP Diversity Plus: 3C Assay (AID 2283023).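 Further: fitted both ways against DMSO so a hit may be signal rise or drop.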 Particulars: primary human endothelial cells (HUVEC). The procedure, abridged: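 Primary human umbilical vein endothelial cells in the 3C system were read 24 h after compound dosing. Total protein was stained with 0.1% sulforhodamine B after 10% TCA fixation and read at 560 nm, with bidirectional fitting against DMSO as baseline.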

Read-out in assay [13]: Matrix Metallopeptidase 1 (MMP1), MMP1 (gene 4312)
The assay can be described thus: BSK_BE3C_MMP1: BioMAP Diversity Plus: BE3C Assay for Matrix Metallopeptidase 1 (MMP1) Biomarker Activity (AID 2283024). Particulars: primary human bronchial epithelial cells; actives raise or lower the signal. The procedure, abridged: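 Human primary bronchial epithelial cells (BE3C system) dosed for 24 h; MMP-1 quantified by ELISA. Bidirectional fit against DMSO; cytotoxicity tracked in parallel cultures by SRB total-protein staining.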

Assay [14] is described as follows: BSK_3C_Vis: BioMAP Diversity Plus: 3C Assay for Morphology Visualization (AID 2283025).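 Further: fitted both ways so gain or loss versus DMSO counts.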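 On AC50: light microscopy image of cell morphology used as background control.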 Particulars: primary human endothelial cells (HUVEC). The procedure, abridged: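 Human umbilical vein endothelial cell morphology was inspected by light microscopy 24 h after chemical dosing; scored bidirectionally relative to DMSO.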
Read-out in assay [15]: Pselectin, SELP (gene 6403)
Kind of assay: BSK_4H_Pselectin: BioMAP Diversity Plus: 4H Assay for Pselectin Biomarker Activity (AID 2283026). Particulars: primary human endothelial cells (HUVEC); actives raise or lower the signal. The procedure, abridged: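 Primary human umbilical vein endothelial cells were treated 24 h, and cell-surface P-selectin was then quantified by ELISA. Bidirectional fit versus DMSO; cytotoxicity checked in parallel cultures by SRB total-protein staining.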

The nature of assay [16]: BSK_4H_SRB: Viability Assessment in the BioMAP Diversity Plus: 4H Assay (AID 2283027).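 Further: cells exposed to compound for 24 h before staining.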 Particulars: primary human endothelial cells (HUVEC). The method, boiled down:
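Absorbance at 560 nm of SRB-stained total protein served as the viability read-out in confluent primary human umbilical vein endothelium 24 h after chemical treatment. Curves were fitted bidirectionally against DMSO as negative control.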

Assay [17] can be described thus: BSK_BE3C_SRB: Viability Assessment in the BioMAP Diversity Plus: BE3C Assay (AID 2283028). Particulars: primary human bronchial epithelial cells. The method, boiled down: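 Human primary bronchial epithelial cells were exposed to test chemicals for 24 h. Total protein in parallel cultures was then measured by staining with 0.1% sulforhodamine B after 10% TCA fixation, with absorbance read at 560 nm. Activity was fitted bidirectionally against DMSO.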

Read-out in assay [18]: Thrombomodulin, THBD (gene 7056)
Kind of assay: BSK_3C_Thrombomodulin: BioMAP Diversity Plus: 3C Assay for Thrombomodulin Biomarker Activity (AID 2283029). Particulars: primary human endothelial cells (HUVEC); actives raise or lower the signal. The procedure, abridged: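 Human umbilical vein endothelial cells were exposed to chemicals for 24 h; cell-surface thrombomodulin quantified by ELISA, with bidirectional fitting against DMSO baseline.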

Read-out in assay [19]: Urokinase-type plasminogen activator receptor (uPAR), PLAUR (gene 5329)
The assay can be described thus: BSK_4H_uPAR: BioMAP Diversity Plus: 4H Assay for Urokinase-type plasminogen activator receptor (uPAR) Biomarker Activity (AID 2283030). Particulars: primary human endothelial cells (HUVEC); actives raise or lower the signal. The method, boiled down:
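Primary human umbilical vein endothelial cells were exposed to chemical for 24 h before cell-surface uPAR was quantified by ELISA. Activity was fitted bidirectionally against the DMSO negative control baseline.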

Chain of human RAR-related Orphan Receptor gamma (RORg), RORC (gene 6097) (P51449 whole entry, looked up, the tested form may be a part): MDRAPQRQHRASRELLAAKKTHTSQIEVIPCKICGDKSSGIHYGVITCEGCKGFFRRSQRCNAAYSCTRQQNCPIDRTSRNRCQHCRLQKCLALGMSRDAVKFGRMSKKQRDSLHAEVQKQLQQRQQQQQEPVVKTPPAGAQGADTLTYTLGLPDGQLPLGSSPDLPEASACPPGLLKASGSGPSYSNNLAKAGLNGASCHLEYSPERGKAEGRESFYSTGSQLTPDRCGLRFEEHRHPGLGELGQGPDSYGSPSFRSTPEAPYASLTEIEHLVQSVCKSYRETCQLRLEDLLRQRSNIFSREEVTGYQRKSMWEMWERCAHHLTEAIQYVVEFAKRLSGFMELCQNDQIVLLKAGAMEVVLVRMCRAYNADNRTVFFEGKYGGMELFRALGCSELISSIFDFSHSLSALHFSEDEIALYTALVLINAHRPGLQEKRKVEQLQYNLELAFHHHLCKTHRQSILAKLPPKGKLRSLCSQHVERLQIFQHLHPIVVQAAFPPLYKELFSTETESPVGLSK
Chain of human Thyroid Receptor alpha (THRa1), THRA (gene 7067) (P10827 whole entry, looked up, the tested form may be a part): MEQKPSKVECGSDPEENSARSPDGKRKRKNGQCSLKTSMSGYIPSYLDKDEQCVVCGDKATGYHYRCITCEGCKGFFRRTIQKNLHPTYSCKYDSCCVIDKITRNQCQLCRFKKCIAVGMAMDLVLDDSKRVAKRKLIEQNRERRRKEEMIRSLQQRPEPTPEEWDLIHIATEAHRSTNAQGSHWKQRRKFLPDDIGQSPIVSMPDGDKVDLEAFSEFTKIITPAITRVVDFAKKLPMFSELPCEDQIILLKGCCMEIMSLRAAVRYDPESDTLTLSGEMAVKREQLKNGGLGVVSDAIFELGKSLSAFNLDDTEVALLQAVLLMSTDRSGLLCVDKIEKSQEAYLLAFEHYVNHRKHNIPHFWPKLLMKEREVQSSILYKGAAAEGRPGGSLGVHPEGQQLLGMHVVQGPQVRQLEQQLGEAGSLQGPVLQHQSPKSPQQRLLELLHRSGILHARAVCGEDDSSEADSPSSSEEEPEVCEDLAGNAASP
Chain of Retinoic acid receptor RXR-alpha (Homo sapiens) (P19793 whole entry, looked up, the tested form may be a part): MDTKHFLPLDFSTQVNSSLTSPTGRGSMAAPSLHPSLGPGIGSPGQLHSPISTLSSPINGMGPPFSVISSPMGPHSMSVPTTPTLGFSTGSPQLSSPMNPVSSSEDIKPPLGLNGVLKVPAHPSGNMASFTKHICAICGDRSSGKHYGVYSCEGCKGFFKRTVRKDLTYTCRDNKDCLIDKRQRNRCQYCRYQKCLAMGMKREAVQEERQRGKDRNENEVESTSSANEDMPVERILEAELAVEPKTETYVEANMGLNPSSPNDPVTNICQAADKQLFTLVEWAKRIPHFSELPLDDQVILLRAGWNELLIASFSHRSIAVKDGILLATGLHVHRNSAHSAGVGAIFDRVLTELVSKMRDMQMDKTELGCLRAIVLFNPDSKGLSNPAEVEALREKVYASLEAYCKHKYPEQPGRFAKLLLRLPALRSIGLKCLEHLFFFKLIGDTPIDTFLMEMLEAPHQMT
Chain of E-selectin (Homo sapiens) (P16581 whole entry, looked up): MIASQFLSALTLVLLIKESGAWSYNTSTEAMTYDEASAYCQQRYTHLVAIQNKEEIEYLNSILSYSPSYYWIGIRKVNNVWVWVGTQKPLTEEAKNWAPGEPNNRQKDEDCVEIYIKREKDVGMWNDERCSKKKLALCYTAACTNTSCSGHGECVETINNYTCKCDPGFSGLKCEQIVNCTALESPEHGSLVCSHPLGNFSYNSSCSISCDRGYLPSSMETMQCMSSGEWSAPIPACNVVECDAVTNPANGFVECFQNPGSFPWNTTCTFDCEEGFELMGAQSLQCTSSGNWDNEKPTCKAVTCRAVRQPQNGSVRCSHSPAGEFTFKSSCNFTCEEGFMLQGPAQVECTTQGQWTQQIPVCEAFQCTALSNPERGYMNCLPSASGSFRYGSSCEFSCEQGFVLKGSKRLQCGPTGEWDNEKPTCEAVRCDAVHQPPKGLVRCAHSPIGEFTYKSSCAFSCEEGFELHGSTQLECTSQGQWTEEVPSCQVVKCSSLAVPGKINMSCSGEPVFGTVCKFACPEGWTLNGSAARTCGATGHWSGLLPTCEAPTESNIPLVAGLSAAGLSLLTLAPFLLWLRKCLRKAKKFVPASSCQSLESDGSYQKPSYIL
Chain of human Retinoid X Receptor beta (RXRb), RXRB (gene 6257) (P28702 whole entry, looked up, the tested form may be a part): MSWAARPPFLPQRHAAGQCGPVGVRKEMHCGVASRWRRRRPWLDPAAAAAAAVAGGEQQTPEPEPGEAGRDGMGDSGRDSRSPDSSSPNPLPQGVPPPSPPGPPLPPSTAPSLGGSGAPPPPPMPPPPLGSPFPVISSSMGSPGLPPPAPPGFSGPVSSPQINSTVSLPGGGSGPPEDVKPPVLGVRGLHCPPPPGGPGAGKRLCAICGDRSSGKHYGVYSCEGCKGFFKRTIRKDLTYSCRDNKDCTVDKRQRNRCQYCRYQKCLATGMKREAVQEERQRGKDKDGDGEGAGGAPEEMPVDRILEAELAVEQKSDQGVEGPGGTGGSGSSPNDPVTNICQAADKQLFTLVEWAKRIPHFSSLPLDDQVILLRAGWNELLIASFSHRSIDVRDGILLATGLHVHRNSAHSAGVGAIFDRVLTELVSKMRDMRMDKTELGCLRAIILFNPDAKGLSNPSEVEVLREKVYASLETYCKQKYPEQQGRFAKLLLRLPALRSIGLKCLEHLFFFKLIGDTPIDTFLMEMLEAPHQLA
Chain of human Vitamin D Receptor (VDR), VDR (gene 7421) (P11473 whole entry, looked up, the tested form may be a part): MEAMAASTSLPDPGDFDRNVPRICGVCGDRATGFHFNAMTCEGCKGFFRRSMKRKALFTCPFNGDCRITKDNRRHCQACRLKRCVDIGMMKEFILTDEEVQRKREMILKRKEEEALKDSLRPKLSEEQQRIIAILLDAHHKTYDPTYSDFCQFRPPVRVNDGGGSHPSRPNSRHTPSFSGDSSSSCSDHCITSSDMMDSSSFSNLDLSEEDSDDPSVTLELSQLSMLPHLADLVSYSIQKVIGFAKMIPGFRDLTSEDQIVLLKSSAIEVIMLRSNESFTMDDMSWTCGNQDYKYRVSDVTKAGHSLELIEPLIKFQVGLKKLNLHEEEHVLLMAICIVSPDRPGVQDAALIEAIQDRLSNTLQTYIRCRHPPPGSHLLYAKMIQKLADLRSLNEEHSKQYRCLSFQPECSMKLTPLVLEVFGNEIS

Turning to `CCCCCCCCCCCCCl`, the call in assay [1], in assay [3] and in assay [4] was inactive. Besides, in assay [2], the AC50 is 65.2 µM (active).
`NNCCO`: the result in [1], in [5] and in assay [3] was inactive.
Regarding `CNC(=O)N(C)c1nc2ccccc2s1`, the outcome in assay [1], in assay [2] and in assay [3] was inactive.
In the case of `C[C@]12CC[C@@H](O)C[C@@H]1CC[C@@H]1[C@@H]2CC[C@]2(C)C(=O)CC[C@@H]12`, the result in assay [1], in assay [2], in assay [6], in assay [7], in assay [8] and in assay [9] was inactive. In addition, the outcome in [10], in assay [11], in [4], in assay [12], in assay [13] and in assay [14] was inactive. Besides, the result in assay [15], in assay [16], in assay [17], in [18] and in assay [19] was inactive.
As to `CN(C)c1ccc(N=O)cc1`, the outcome in [1], in assay [2] and in assay [3] was inactive.
As to `ClCCN1CCOCC1`, the result in [1] and in assay [2] was inactive.
For the molecule `C#C[C@]1(O)CC[C@H]2[C@@H]3CCC4=CC(=O)CC[C@]4(C)[C@H]3CC[C@@]21C`, the outcome in assay [1], in [5] and in assay [3] was inactive.
Take `CCOP(=O)(OCC)SCCSCC`: the outcome in [1], in [2], in assay [3], in assay [6], in assay [7] and in assay [8] was inactive. Further, the outcome in assay [9], in assay [10], in assay [11], in assay [12], in [13] and in assay [14] was inactive. Also, the outcome in assay [15], in assay [16], in assay [17], in assay [18] and in [19] was inactive.
As for `ClCc1ccccc1CCl`, the outcome in assay [1], in assay [2], in assay [3] and in assay [4] was inactive.
On to `CC(C)=CC1C(C(=O)OCc2cccc(Oc3ccccc3)c2)C1(C)C` (stereo not given), for which the outcome in [1], in assay [2], in assay [7], in assay [10], in assay [11] and in assay [13] was inactive. Besides, the outcome in assay [15], in assay [16], in assay [17], in [18] and in assay [19] was inactive. The concentration at half-maximal activity (AC50) in assay [6] is 2.62 µM (active); in assay [9], 20 µM (active); in assay [12], 26.7 µM (active); in assay [14] it was 37.6 µM (active).
As for `C=CC(=O)OCC(COC(=O)C=C)(COC(=O)C=C)COC(=O)C=C`, the outcome in [1] and in [3] was inactive. Besides, in [2], the AC50 is 100 µM (active).
`O=C(N[C@H]1CN2CCC1CC2)c1ccc2c(c1)OCCO2`: the molecule was called inactive in assay [1], in assay [5], in [6], in assay [7], in assay [9] and in [10]. The outcome in [11], in [4], in assay [12], in assay [13], in assay [14] and in assay [15] was inactive. The outcome in [16], in assay [17], in [18] and in assay [19] was inactive.
On to `CCOP(=S)(OCC)SCS(=O)(=O)C(C)(C)C`, for which the molecule was called inactive in assay [1], in assay [2], in [6], in assay [7], in [8] and in [9]. In addition, the outcome in [10], in assay [11], in assay [12], in assay [13], in assay [14] and in assay [15] was inactive. Also, the result in [16], in assay [17], in assay [18] and in assay [19] was inactive.
In the case of `C1CCC(C2CCCCC2)CC1`, the outcome in assay [1], in [3] and in assay [4] was inactive. The concentration at half-maximal activity (AC50) in assay [2] is 66.1 µM (active).

As usually defined, the AC50 is the midpoint of the concentration-response curve, whichever way the signal moves.
